The list is not random: actives were taken first. Their share in the collection is about 19%.
Chronic BCR inh – inhibitors of chronic active B-cell receptor signaling; ABC-DLBCL IkBa-CBG/CBR reporter, luminescence ratio, 4 h; Potency, µM (doses to about 46.1 µM), inactives show top-dose activity change, negative = inhibition, usual class: inhibitors; 340,000 tested, 0.05% active; AID 493014; active means well fitted inhibition curve with a large enough effect in the signal ratio, with a control signal flat, not every such curve was filed as active; inconclusive means small, poorly fitted or top-dose-only effect, or effect the other way, or a change in a side signal; the % refers to the signal ratio;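 further: potency means the concentration at half of the fitted maximal effect; plate controls were basal doxycycline-induced cells for no effect and cells given 10 µM MG132 for full effect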
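Cell line TMD8 (human ABC DLBCL), stably expressing tet-inducible CBG68-IkBa fusion and CBR; IMDM/0.5% FBS; cpd up to 46 uM; dox induction, 4 h, 37C/5% CO2; dual luminescence; green/red ratio; MG132 control.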
MCF10A rerep – DNA re-replication induction in MCF 10a cells | MCF 10A DNA re-replication, Hoechst nuclear intensity, 48 h | Potency, µM (series often up to 46.1 µM), for inactives: at the highest dose activity, positive = re-replication, hits mostly activators | 350,000 tested, 2.9% active | AID 624296; further: potency means the concentration at half of the fitted maximal effect; % of control where 0% means no effect; nearly all actives have a fitted effect of over 50% in size
DT40 TDP1 no CPT – qHTS for Inhibitors of human tyrosyl-DNA phosphodiesterase 1 (TDP1): qHTS in cells in absence of CPT; DT40 Tdp1-/- hTDP1 cells, no CPT, ATP luminescence, 48 h; Potency, µM (highest dose often 46.2 µM), for inactives: at the highest dose activity change, negative = growth inhibition, usual class: inhibitors; 420,000 tested, 15% active; AID 686978, 2013; further: potency means the concentration at half of the fitted maximal effect; on the % scale 0 is the no-effect control and ±100 the full control effect; nearly all actives have a fitted effect of over 55% in size
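DT40 Tdp1-/-;hTDP1 cells, no CPT (DMSO vehicle only), 400 cells/well; compounds pin-transferred; ≥48 hr, 37 °C; CellTiter-Glo 30 min RT dark, luminescence read.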
DT40 TDP1 CPT – DT40-hTDP1 cell growth loss with CPT; 420,000 tested, 12% active; Potency, µM (top dose mostly 46.2 µM), without a hit: at the highest dose activity change, negative = growth inhibition, usual class: inhibitors; chicken DT40 Tdp1-/-;hTDP1 cells + 20 nM CPT, ATP luminescence, 48 h; further: potency means the concentration at half of the fitted maximal effect; on the % scale 0 is the no-effect control and ±100 the full control effect; nearly all actives have a fitted effect of over 55% in size
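Chicken DT40 Tdp1-/- cells stably complemented with human TDP1 were seeded at 400 cells/well in medium containing 20 nM camptothecin, exposed to pin-transferred compounds, and grown at 37 °C for at least 48 hr. Viability was read as ATP luminescence.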
IL-1B inflam inh – inflammasome signaling inhibition, IL-1 beta readout | THP-1 LPS/ATP IL-1B secretion, AlphaLISA, 16 h; hits give low values | activity change, % at 57.5 µM | 360,000 tested, 4.7% active | AID 743279; in the data active means activity change below about -50%; inconclusive means mostly about -30% to -49%; further: on the % scale 0 is the no-effect control and ±100 the full control effect
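THP-1 cells pretreated 1 hr with compounds (up to 57.5 uM final), then stimulated with LPS (250 ng/mL final) plus ATP (1.25 mM final); secreted IL-1B measured by AlphaLISA after 16 hr, decreased signal indicating inhibition.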
SW480 rerep – inducers of DNA re-replication in SW480 colon cancer cells; SW480 DNA re-replication, Hoechst DNA content imaging, 48 h; Potency, µM (series often up to 46.1 µM), without a hit: at the top dose re-replication activation, actives largely listed as activators; 340,000 tested, 1.8% active; AID 624297; further: potency means the concentration at half of the fitted maximal effect; % of control where 0% means no effect; nearly all actives have a fitted effect of over 55% in size
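Quantitative HTS format with DMSO vehicle controls; 48 hr drug incubation at 37 C, then 40 min Hoechst staining and scanning imager measurement at 405 nm excitation.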
An asterisk follows results filed as active; ? = inconclusive; . = no result shown; [ ] = dose if it differs, or a comment. Unless noted, the call rests on the fitted dose curve; in most records, active means well fitted curve in the direction sought with a large enough effect; inconclusive means small, poorly fitted or top-dose-only effect, or another doubt; inactive means no such curve, though single readings can be large; an effect the other way counts as inactive or inconclusive.

SMILES | Chronic BCR inh | MCF10A rerep | DT40 TDP1 no CPT | DT40 TDP1 CPT | IL-1B inflam inh | SW480 rerep
O=C(CSc1nc2sc3c(c2c(=O)n1-c1ccccc1)CCCC3)NCc1ccco1 | -2.1% | ? | ? | 14.6µM* | -2.7 | ?
Cc1cccc(CNC(=O)Cc2ccc(NC(=O)N3CCCCc4ccccc43)cc2)c1 | . | . | 16.4µM* | ? | . | .
CCSc1cc(C)nc2c(-c3ccc(Cl)cc3)c(C)nn12 | 3.0% | 14.6µM* | 0.6% | -8.4% | 3.3 | 18.4µM*
CCOC(=O)/C(=C/C=C1\Sc2cc(C)c(C)cc2N1CC)C(C)=O | 13.7% | 21.3% | 2.31µM* | 4.61µM* | -92.5* | -9.1%
O=C(O)c1ccccc1C(=O)NCc1ccc2c(c1)OCO2 | -9.7% | 18.2% | -2.8% | -3.0% | 19.0 | 1.7%
Cc1ccsc1C(=O)N1CCCC(C)(C(=O)O)C1 (centres undefined) | . | . | -3.5% | -35.1% | 15.7 | .
NC1CCc2ccccc21 (centres undefined) | . | . | ? | -4.4% | . | .
CN(CC(=O)Nc1c(Cl)cccc1Cl)C(=O)C1CSC2(C)CCC(=O)N12 (centres undefined) | 2.4% | 6.9% | 8.0% | -20.7% | 15.0 | ?
CC1(C(=O)NS(=O)(=O)C2CC2)CCCN(C(=O)/C=C/c2ccccc2)C1 (centres undefined) | . | . | 14.6µM* | ? | 23.2 | .
Cc1cc(Oc2c(C(F)(F)F)oc3c(CN4CCC(C)CC4)c(O)ccc3c2=O)cc(C)c1Cl | . | . | -2.1% | -2.2% | . | .
CCC[n+]1c(/C=C/c2c(OC)cc(OC)cc2OC)ccc2ccccc21 | . | . | 0.0891µM* | 0.112µM* | . | .
O=C(NC(=S)NNC(=O)c1ccccc1O)c1cccc([N+](=O)[O-])c1 | ? | 3.1% | 23.1µM* | 23.1µM* | 6.5 | -75.7%
C=CCN1C(=O)C2(NNc3ccccc3O2)c2ccccc21 (centres undefined) | 3.0% | ? | 8.2µM* | 6.51µM* | 8.0 | 0.2%
CCOC(=O)[C@]12CCC=C1N(Cc1cccc3ccccc13)C(=O)[C@H](CC(=O)N1CCCCC1)C2 | . | . | 25.9µM* | ? | -13.3 | .
CCCN(CCC)C(=O)[C@@H](CCC(=O)O)NC(=O)c1ccccc1 | . | -8.2% | . | . | . | -1.1%
OC1(c2cccnc2)CCN(Cc2ccc3c(c2)CN(Cc2ccc4nsnc4c2)CCO3)CC1 | . | . | ? | -5.2%[9.04 µM] | . | .
CCC(C)c1ccccc1N1CC(C(=O)Nc2cc(S(=O)(=O)N3CCOCC3)ccc2OC)CC1=O (centres undefined) | . | 9.3% | -3.6% | -24.4% | 21.5 | 16.4µM*
CC(C)(C(=O)O)c1ccc([C@H](O)CCCN2CCC(C(O)(c3ccccc3)c3ccccc3)CC2)cc1 | -14.3% | 0.5% | -10.2% | 0.0% | 20.5 | -14.0%
Nc1nc(Nc2ccc(Cl)cc2)c(NC=O)c(=O)[nH]1 | . | 0.6% | 3.2% | -0.4% | -14.1 | -8.6%
COc1cc(/C=N/NC(=O)c2ccncc2)ccc1OC(=O)c1cc(OC)c(OC)c(OC)c1 | 5.0% | -5.1% | -5.2% | 7.5% | 28.8 | -3.3%
Cn1cc(/C=C2\SC(=O)N(c3ccccc3)C2=O)c2ccccc21 | ? | 1.0% | -27.8% | 1.1% | 26.1 | -5.6%
COc1ccccc1NC(=O)c1cc(S(=O)(=O)N2CCCC2)cn1C | 1.6% | 2.2% | -13.4% | -22.5% | -19.4 | 0.6%
CSc1ccc(C(=O)/C=C/c2ccc(N)cc2)cc1 | ? | 23.1µM* | ? | -36.1% | -99.4* | ?
O=C(O)c1ccc(CS(=O)(=O)c2ccc(Br)cc2)cc1 | 2.3% | 7.2% | 9.5% | 7.2% | 11.3 | -3.9%
CCOc1ccc(Br)cc1CNCCSc1nnnn1-c1ccccc1 | . | . | ? | 18.4µM* | . | .
SMILES | Chronic BCR inh | MCF10A rerep | DT40 TDP1 no CPT | DT40 TDP1 CPT | IL-1B inflam inh | SW480 rerep
COc1ccc(NC(=O)c2nc[nH]c2C(=O)N(C)Cc2ccccc2)cc1 | -5.7% | -3.1% | ? | 23.1µM* | -9.9 | -1.6%[9.22 µM]
CCOc1ccc(CCNC(=O)c2cc(-c3ccccc3)c(N3CCOCC3)s2)cc1 | . | -10.2% | 29.1µM* | ? | -18.2 | -0.5%
O=C1Nc2ccc(I)cc2/C1=C/c1cc(Br)c(O)c(Br)c1 | . | . | ? | 13µM* | . | .
Cc1ccc(NC(=O)CCCCCC2NC(=O)NC2C)cc1 (centres undefined) | ? | -2.0% | 5.6% | -22.3% | -95.3* | -0.3%
Cc1ccc2c(c1)C(c1ccccc1)N(C(=O)c1ccccc1F)CC(=O)N2 (centres undefined) | . | . | ? | 18.4µM* | . | .
COc1ccc(-n2c(=O)c(-c3cccs3)nc3cnc(Oc4ccccc4)nc32)cc1 | . | . | -16.3% | 2.0% | . | .
CCc1nc2ccccc2c(C(=O)OCC(=O)NCc2ccc3c(c2)OCO3)c1C | -14.4% | 15.5% | 18.4µM* | ? | -7.9 | -44.0%
